# Assay results as given in the supplement of paper PMC4022240.
# ± gives the standard deviation.
# T1: HaloTag-ATRX ADD domain (163-292)
# T1 chain: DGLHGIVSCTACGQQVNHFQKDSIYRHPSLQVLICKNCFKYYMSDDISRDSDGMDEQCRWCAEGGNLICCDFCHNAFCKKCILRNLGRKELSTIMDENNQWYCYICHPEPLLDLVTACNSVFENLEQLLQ
# What was measured:
# Experiment in all cases: peptide microarray binding signal (635 nm), min-max normalized on array (fraction of array maximum); higher = stronger binding
# [1] = target: T1, HaloTag-ATRX ADD domain (163-292)
# Description: (§1)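 Histone 13-mer peptides were synthesized as cellulose conjugates with a C-terminal 20-atom PEG linker and printed in triplicate on nitrocellulose. The sequence given is the unmodified backbone; PTMs (Kme1/2/3, Kac, Sph/Tph, Rme/Rme2a/Rme2s, Rcit) are listed in the label and the 'peptide modifications' condition. Slides were probed at 4 °C for 1 h with biotin-labelled (HQ)5-HaloTag reader fusions (ATRX-ADD, ING2-PHD) then streptavidin-Alexa647, or with rabbit histone antibodies then anti-rabbit Alexa647. The mean 635 nm signal of the triplicate spots was scaled 0-1 between the lowest and highest values on each array.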
# [2] = target: HaloTag-ING2 PHD (mouse Ing2 200-280)
# Description: as §1
# [3] = target: anti-H3K4me3 antibody ab8580
# Description: as §1
# [4] = target: anti-H3K9me3 antibody ab8898
# Description: as §1
# [5] = peptide region: H3 1-13, peptide modifications: H3K4ac H3K9me1, binder concentration: 1:2,000 dilution
# [6] = peptide region: H3 1-13, peptide modifications: H3K4ac H3K9me1, binder concentration: 1:10,000 dilution
# [7] = peptide region: H2B 17-29, peptide modifications: H2BK24ac H2BK28ac, binder concentration: 1:2,000 dilution
# [8] = peptide region: H2B 17-29, peptide modifications: H2BK24ac H2BK28ac, binder concentration: 1:10,000 dilution
# [9] = peptide region: H2B 17-29, peptide modifications: H2BK23ac H2BK27ac, binder concentration: 1:2,000 dilution
# [10] = peptide region: H2B 17-29, peptide modifications: H2BK23ac H2BK27ac, binder concentration: 1:10,000 dilution
# [11] = peptide region: H2B 17-29, peptide modifications: H2BK24ac H2BK27ac, binder concentration: 1:2,000 dilution
# [12] = peptide region: H2B 17-29, peptide modifications: H2BK24ac H2BK27ac, binder concentration: 1:10,000 dilution
# [13] = peptide region: H3 1-13, peptide modifications: H3K4ac H3K9me3, binder concentration: 1:2,000 dilution
# [14] = peptide region: H3 1-13, peptide modifications: H3K4ac H3K9me3, binder concentration: 1:10,000 dilution
binder,measurement,setting,value
ARTKQTARKSTGG [H3 1-13 A R T Kac Q T A R Kme S T G G],peptide microarray binding signal,"[1]; peptide region: H3 1-13, peptide modifications: H3K4ac H3K9me1, binder concentration: 50 nM",0.00809 ± 0.00079
same,peptide microarray binding signal,"[1]; peptide region: H3 1-13, peptide modifications: H3K4ac H3K9me1, binder concentration: 500 nM",0.0149 ± 0.0037
same,peptide microarray binding signal,"[2]; peptide region: H3 1-13, peptide modifications: H3K4ac H3K9me1, binder concentration: 10 nM",0.0703 ± 0.011
same,peptide microarray binding signal,"[2]; peptide region: H3 1-13, peptide modifications: H3K4ac H3K9me1, binder concentration: 100 nM",0.1 ± 0.035
same,peptide microarray binding signal,[3]; [5],0.00664 ± 0.0014
same,peptide microarray binding signal,[3]; [6],0.0205 ± 0.012
same,peptide microarray binding signal,[4]; [5],0.00574 ± 0.00077
same,peptide microarray binding signal,[4]; [6],0.00565 ± 0.00024
AVTKAQKKDGKKR [H2B 17-29 A V T K A Q K Kac D G K Kac R],peptide microarray binding signal,"[1]; peptide region: H2B 17-29, peptide modifications: H2BK24ac H2BK28ac, binder concentration: 50 nM",0.00524 ± 0.00097
same,peptide microarray binding signal,"[1]; peptide region: H2B 17-29, peptide modifications: H2BK24ac H2BK28ac, binder concentration: 500 nM",0.00786 ± 0.0018
same,peptide microarray binding signal,"[2]; peptide region: H2B 17-29, peptide modifications: H2BK24ac H2BK28ac, binder concentration: 10 nM",0.00412 ± 0.00017
same,peptide microarray binding signal,"[2]; peptide region: H2B 17-29, peptide modifications: H2BK24ac H2BK28ac, binder concentration: 100 nM",0.00432 ± 0.00035
same,peptide microarray binding signal,[3]; [7],0.00034 ± 3.1e-05
same,peptide microarray binding signal,[3]; [8],0.00131 ± 5.7e-05
same,peptide microarray binding signal,[4]; [7],0.000695 ± 4.4e-05
same,peptide microarray binding signal,[4]; [8],0.000519 ± 5.6e-06
AVTKAQKKDGKKR [H2B 17-29 A V T K A Q Kac K D G Kac K R],peptide microarray binding signal,"[1]; peptide region: H2B 17-29, peptide modifications: H2BK23ac H2BK27ac, binder concentration: 50 nM",0.0053 ± 0.00061
same,peptide microarray binding signal,"[1]; peptide region: H2B 17-29, peptide modifications: H2BK23ac H2BK27ac, binder concentration: 500 nM",0.00781 ± 0.00049
same,peptide microarray binding signal,"[2]; peptide region: H2B 17-29, peptide modifications: H2BK23ac H2BK27ac, binder concentration: 10 nM",0.00722 ± 0.00015
same,peptide microarray binding signal,"[2]; peptide region: H2B 17-29, peptide modifications: H2BK23ac H2BK27ac, binder concentration: 100 nM",0.00751 ± 0.001
same,peptide microarray binding signal,[3]; [9],0.0021 ± 0.00039
same,peptide microarray binding signal,[3]; [10],0.000856 ± 8.9e-06
same,peptide microarray binding signal,[4]; [9],0.000604 ± 2e-05
same,peptide microarray binding signal,[4]; [10],0.000923 ± 9.6e-06
AVTKAQKKDGKKR [H2B 17-29 A V T K A Q K Kac D G Kac K R],peptide microarray binding signal,"[1]; peptide region: H2B 17-29, peptide modifications: H2BK24ac H2BK27ac, binder concentration: 50 nM",0.00238 ± 4.6e-05
same,peptide microarray binding signal,"[1]; peptide region: H2B 17-29, peptide modifications: H2BK24ac H2BK27ac, binder concentration: 500 nM",0.0059 ± 0.00037
same,peptide microarray binding signal,"[2]; peptide region: H2B 17-29, peptide modifications: H2BK24ac H2BK27ac, binder concentration: 10 nM",0.00197 ± 4.6e-05
same,peptide microarray binding signal,"[2]; peptide region: H2B 17-29, peptide modifications: H2BK24ac H2BK27ac, binder concentration: 100 nM",0.00177 ± 6.2e-05
same,peptide microarray binding signal,[3]; [11],0.00138 ± 0.0002
same,peptide microarray binding signal,[3]; [12],0.000685 ± 7.2e-06
same,peptide microarray binding signal,[4]; [11],0.000227 ± 4.1e-06
same,peptide microarray binding signal,[4]; [12],0.000346 ± 3.8e-06
ARTKQTARKSTGG [H3 1-13 A R T Kac Q T A R Kme3 S T G G],peptide microarray binding signal,"[1]; peptide region: H3 1-13, peptide modifications: H3K4ac H3K9me3, binder concentration: 50 nM",0.0136 ± 0.004
same,peptide microarray binding signal,"[1]; peptide region: H3 1-13, peptide modifications: H3K4ac H3K9me3, binder concentration: 500 nM",0.0491 ± 0.024
same,peptide microarray binding signal,"[2]; peptide region: H3 1-13, peptide modifications: H3K4ac H3K9me3, binder concentration: 10 nM",0.0828 ± 0.015
same,peptide microarray binding signal,"[2]; peptide region: H3 1-13, peptide modifications: H3K4ac H3K9me3, binder concentration: 100 nM",0.0894 ± 0.0073
same,peptide microarray binding signal,[3]; [13],0.0339 ± 0.018
same,peptide microarray binding signal,[3]; [14],0.0225 ± 0.0063
same,peptide microarray binding signal,[4]; [13],0.0825 ± 0.052
same,peptide microarray binding signal,[4]; [14],0.0423 ± 0.027
